Test results: the supplement of paper PMC6953052
“And” between values parts separate entries of the source, which are not always exact repeats. Identical values can stand only once. ± gives the standard deviation of the averaged measurements. Whole data set: some 1,700 compounds, median “fraction of GFP-LC3-positive cells (≥5 vesicles/cell)” near 0.058, cut for the highest 2% near 0.59. The sample as a whole holds a higher share of the highest values than the screen did.

These compounds were tested on CbCln3 +/+ GFP-LC3 cerebellar neuronal cells (assay: fraction of GFP-LC3-positive cells (≥5 vesicles/cell); higher = more autophagosome accumulation).
Method in brief: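 In 384-well plates at 2 × 10^3 cells per well, GFP-LC3-expressing wild-type or mutant CbCln3 cerebellar cells took ~50 nL of compound in DMSO by pin transfer, in duplicate, for 24 h at 33 °C. Staining with Hoechst 33342 and LysoTracker Red over the final 30 min preceded fixation in 3.2% PFA and imaging of three fields per well at 10×. CellProfiler then counted GFP-LC3 vesicles in each cell, and out-of-focus images were dropped before the fraction of cells with 5 or more vesicles was averaged over duplicates.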

| Structure (SMILES) | fraction of GFP-LC3-positive cells |
| --- | --- |
| C[C@]12CCC(=O)C=C1CC[C@@H]1[C@@H]2[C@@H](O)C[C@@]2(C)[C@H]1CC[C@]2(O)C(=O)CO [Hydrocortisone base] | 0.049 |
| C[C@@H](N)[C@H]1CC[C@H](C(=O)Nc2ccncc2)CC1 | 0.074 |
| CNCCC=C1c2ccccc2CCc2ccccc21.Cl [Nortriptyline hydrochloride] | 0.0533 |
| Cc1nccn1CC1CCc2c(c3ccccc3n2C)C1=O.Cl (centres undefined) [Ondansetron Hydrochloride] | 0.03 |
| CCCCCCCCCCCCCCCCCCCCCCC(=O)O [Tricosanoic acid] | 0.0481 |
| Cc1cc(CC(=O)[O-])n(C)c1C(=O)c1ccc(Cl)cc1.[Na+] [Zomepirac sodium salt] | 0.0585 |
| CC(COc1ccccc1)N(CCCl)Cc1ccccc1.Cl (centres undefined) [Phenoxybenzamine hydrochloride] | 0.139 |
| Cc1cc(C(C)(C)C)cc(C)c1CC1=NCCN1.Cl [Xylometazoline hydrochloride] | 0.0933 |
| Cc1ccc(Cl)c(Nc2ccccc2C(=O)[O-])c1Cl.O.[Na+] [Meclofenamic acid sodium salt monohydrate] | 0.0498 |
| CCCC[C@@H](C)/C=C(C)/C=C(\C)C(=O)NC1=C[C@@](O)(/C=C/C=C/C=C/C(=O)NC2=C(O)CCC2=O)[C@@H]2O[C@@H]2C1=O [manumycin A] | 0.695 |
| COc1ccccc1OCC(O)COC(N)=O (centres undefined) [Methocarbamol] | 0.0551 |
| COc1cc(C(=O)OCCCN2CCCN(CCCOC(=O)c3cc(OC)c(OC)c(OC)c3)CC2)cc(OC)c1OC.Cl.Cl [Dilazep dihydrochloride] | 0.0467 |
| COc1cc(/C=C/C(=O)N2CCC=CC2=O)cc(OC)c1OC [Piperlongumine] | 0.781 |
| COC(=O)[C@H]1[C@H]2C[C@@H]3c4[nH]c5cc(OC)ccc5c4CCN3C[C@H]2C[C@@H](OC(=O)/C=C/c2cc(OC)c(OC)c(OC)c2)[C@@H]1OC [Rescinnamin] | 0.134 |
| COc1ccc2c(c1OC)C(=O)O[C@@H]2[C@H]1c2c(cc3c(c2OC)OCO3)CCN1C [Noscapine] | 0.0895 |
| COc1ccc(C(=O)c2ccccc2)c(O)c1 [Oxybenzone] | 0.0797 |
| Oc1cc(O)cc(/C=C/c2ccc(O)c(O)c2)c1 [Piceatannol] | 0.357 |
| Oc1cc(O)cc(/C=C/c2ccc(O)c(O)c2)c1 | 0.173 |
| COC(=O)/C=C/c1cc(O)ccc1O | 0.852 |
| CCCCCCCC/C=C\CCCCCCCCOC[C@H](COP(=O)([O-])OCC[N+](C)(C)C)OC(C)=O | 0.0408 ± 0.0017 |
| C[n+]1cccc(C(=O)[O-])c1 [Trigonelline] | 0.042 |
| Cn1cnc2c(NCc3ccccc3)nc(NCCO)nc21 [olomoucine] | 0.058 |
| Cn1cnc2c(NCc3ccccc3)nc(NCCO)nc21 | 0.0719 |
| O.O.O=c1c(O)c(-c2ccc(O)c(O)c2)oc2cc(O)cc(O)c12 [Quercetine dihydrate] | 0.0843 |
| CCCC[C@@H](C=O)NC(=O)[C@H](CC(C)C)NC(=O)[C@H](CC(C)C)NC(C)=O | 0.926 |

| Structure (SMILES) | fraction of GFP-LC3-positive cells |
| --- | --- |
| CSCC[C@@H](C=O)NC(=O)[C@H](CC(C)C)NC(=O)[C@H](CC(C)C)NC(C)=O | 0.0674 |
| CC(=O)N[C@@H](CC(C)C)C(=O)N[C@@H](CC(C)C)C(=O)N[C@H](C=O)CCCNC(=N)N [Leupeptin] | 0.0499 |
| Nc1ccn([C@H]2CC[C@@H](CO)O2)c(=O)n1 [Zalcitabine] | 0.11 |
| O=C1CCc2c(ccc3ccccc23)O1 [Splitomycin] | 0.0416 |
| O=C1C=CC(=O)c2c1ccc1c2ccc2ccccc21 [Chrysene-1,4-quinone] | 0.597 |
| CCCCCCCCCCC(=O)O [Undecanoic acid] | 0.0729 |
| CC(=O)Oc1cc(C(C)C)c(OCCN(C)C)cc1C.Cl [Moxisylyte hydrochoride] | 0.0756 |
| CS(=O)(=O)c1ccc([C@@H](O)[C@@H](CO)NC(=O)C(Cl)Cl)cc1 [Thiamphenicol] | 0.0366 |
| COc1ccc(CC(N)C(=O)N[C@H]2[C@@H](O)[C@H](n3cnc4c(N(C)C)ncnc43)O[C@@H]2CO)cc1 (some centres undefined) [puromycin] | 0.276 |
| N=C(N)N1CCc2ccccc2C1.N=C(N)N1CCc2ccccc2C1.O=S(=O)(O)O [Debrisoquin sulfate] | 0.0501 |
| C/C=C(/C(=C/C)c1ccc(O)cc1)c1ccc(O)cc1 [Dienestrol] | 0.14 |
| CCCCC/C=C/C/C=C/CCCCCCCCCCC(=O)O [12(Z), 15(Z)-Heneicosadienoic acid] | 0.0338 |
| NC(CO)(CO)CO.O=C(c1ccccc1)c1ccc2n1CCC2C(=O)O (centres undefined) [Ketorolac tromethamine] | 0.0452 |
| CC(C)(C)NCC(O)COc1cccc2c1CC(O)C(O)C2 (centres undefined) [Nadolol] | 0.0452 |
| O=C(O)c1ccccc1Nc1ccccc1 | 0.0543 |
| N#CC(=C(/N)Sc1ccccc1N)/C(C#N)=C(\N)Sc1ccccc1N | 0.0648 and 0.109 |
| CO[C@H]1/C=C/O[C@@]2(C)Oc3c(C)c(O)c4c(O)c(c(/C=N/N5CCN(C)CC5)c(O)c4c3C2=O)NC(=O)/C(C)=C\C=C\[C@H](C)[C@H](O)[C@@H](C)[C@@H](O)[C@@H](C)[C@H](OC(C)=O)[C@@H]1C [Rifampicin] | 0.0415 |
| C[C@]12CCC(=O)C=C1CC[C@@H]1[C@@H]2C(=O)C[C@@]2(C)[C@H]1CC[C@]2(O)C(=O)CO [Cortisone] | 0.0551 |
| CCCCCCCC/C=C/CCCCCCCCCCC(=O)O [12(Z) Heneicosenoic acid] | 0.0354 |
| CCC1(c2ccccc2)C(=O)NCNC1=O [Primidone] | 0.0329 |
| CC(C)Cn1c(=O)n(C)c(=O)c2[nH]cnc21 | 0.0399 |
| CN1C(C(=O)Nc2ccccn2)=C(O)c2ccccc2S1(=O)=O [piroxicam] | 0.0598 |
| C[C@H](NCCc1ccc(O)cc1)[C@H](O)c1ccc(O)cc1.Cl [Ritodrine hydrochloride] | 0.0423 |
| CO[C@H]1C[C@@H]2CC[C@@H](C)[C@@](O)(O2)C(=O)C(=O)N2CCCC[C@H]2C(=O)O[C@H]([C@H](C)C[C@@H]2CC[C@@H](O)[C@H](OC)C2)CC(=O)[C@H](C)/C=C(\C)[C@@H](O)[C@@H](OC)C(=O)[C@H](C)C[C@H](C)/C=C/C=C/C=C/1C | 0.0529 |
